High-throughput results (PubChem)
Sampled rows, rich in hits. Any-hit rate of the full collection: about 7.4%.
FLuc counter: qHTS profiling assay for firefly luciferase inhibitor/activator using purifed enzyme and Km concentrations of substrates (counterscreen for miR-21 project) | Luciferin 4-monooxygenase (Photinus pyralis), P08659 | purified FLuc, Km substrates, luminescence inhibition | Potency, µM (series often up to 57.5 µM), without a hit: top-dose activity change, negative = inhibition, hits mostly inhibitors | actives 6.9% (n = 360,000);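 note: plate controls were vehicle for no effect and reference inhibitor for full effect; nearly all actives have a fitted effect of over 55% in size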
Target sequence (P08659 whole entry, looked up): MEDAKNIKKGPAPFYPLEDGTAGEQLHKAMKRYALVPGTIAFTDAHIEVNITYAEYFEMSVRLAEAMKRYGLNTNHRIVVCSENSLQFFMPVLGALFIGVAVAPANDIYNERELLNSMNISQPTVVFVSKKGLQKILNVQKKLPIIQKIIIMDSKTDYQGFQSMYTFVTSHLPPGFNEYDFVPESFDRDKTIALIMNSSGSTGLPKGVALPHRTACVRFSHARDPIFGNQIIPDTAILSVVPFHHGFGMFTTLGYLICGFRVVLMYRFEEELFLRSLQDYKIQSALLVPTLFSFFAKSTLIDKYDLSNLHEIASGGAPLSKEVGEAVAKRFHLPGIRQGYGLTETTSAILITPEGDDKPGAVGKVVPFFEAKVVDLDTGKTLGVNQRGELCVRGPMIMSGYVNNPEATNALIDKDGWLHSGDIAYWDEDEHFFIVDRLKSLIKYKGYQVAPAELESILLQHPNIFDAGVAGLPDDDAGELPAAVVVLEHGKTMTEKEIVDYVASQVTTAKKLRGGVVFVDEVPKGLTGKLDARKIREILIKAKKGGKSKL
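Purified P. pyralis luciferase (10nM final) with 10uM D-luciferin and 10uM ATP (Km levels) in 50mM Tris acetate pH 7.5, 10mM Mg acetate, 0.01% Tween-20, 0.05% BSA; qHTS 6-point titration, ~60 µM downward; luminescence read.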
ELG1 genotox: qHTS screen for small molecules that induce genotoxicity in human embryonic kidney (HEK293T) cells expressing luciferase-tagged ELG1; actives 1.3% (n = 330,000); HEK293T ELG1-luciferase reporter, luminescence, 16 h; Potency, µM (titrated, usually from 46 µM), without a hit: at the top dose activity change, positive = activation, most hits filed as activators; note: % of control where 0% means no effect; nearly all actives have a fitted effect of over 60% in size
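ELG1-luciferase HEK293T cells, 2,000/well; compound pinned in; 16 hr, 37 °C, 5% CO2; ONE-Glo, 30 min RT; luminescence on CCD imager.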
SMN2 splice enh: qHTS Assay for Enhancers of SMN2 Splice Variant Expression. HEK293 SMN2-luciferase splicing reporter, luminescence, 30-36 h. Potency, µM (titrated, usually from 46.1 µM), without a hit: at the top dose activity change, positive = activation, actives largely listed as activators. actives 2.8% (n = 210,000). AID 1458, 2008; note: % of control where 0% means no effect; nearly all actives have a fitted effect of over 55% in size
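HEK293 cells carry an SMN2 […]–luciferase reporter in which exon 7 inclusion puts luciferase in frame. Cells were plated 10-12 h before compound addition, then incubated 30-36 h at 37C. ONE-Glo luminescence was read; sodium butyrate at 4.5 mM final served as control.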
Rab9 prom act: qHTS Assay for Rab9 Promoter Activators | Huh7 Rab9 promoter-luciferase reporter, luminescence, 24 h | Potency, µM (top dose mostly 9.22 µM), for inactives: at the top dose activation, negative = inhibition, usual class: activators | actives 2.8% (n = 320,000) | AID 485297, 2010; note: % of control where 0% means no effect; nearly all actives have a fitted effect of over 60% in size
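Huh7 cells stably carrying Rab9 promoter–luciferase reporter, plated 1500 cells/well, compound added after 2 h and incubated 24 h at 37 °C; luciferase luminescence then read after 10 min with detection reagent.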
NPC1 promoter act: qHTS Assay for NPC1 Promoter Activators; Potency, µM (top dose mostly 9.22 µM), for inactives: top-dose activation, most hits filed as activators; Huh7 NPC1 promoter luciferase reporter, 24 h; actives 2.4% (n = 320,000); AID 485313, 2010; note: % of control where 0% means no effect; nearly all actives have a fitted effect of over 60% in size
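NPC1 promoter–luciferase Huh7 cells; 24 h compound; luminescence.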
* = called active by the depositor; [ ] = remark or other dose. Calls come from the whole dose curve; as a rule, active = well fitted curve in the direction sought with a large enough effect; inconclusive = small, poorly fitted or top-dose-only effect, or another doubt; inactive = no such curve, though single readings can be large; an effect the other way counts as inactive or inconclusive. Potency is the fitted concentration of half-maximal effect.

Results for O=C(N/N=C/C1CC=CCC1)c1ccccc1O (stereo not given) ?
FLuc counter: 15µM*; ELG1 genotox: 10%; SMN2 splice enh: -7%; Rab9 prom act: -3%; NPC1 promoter act: 1%

How did CCC(=O)OCC(=O)c1cc(C)n(-c2ccc(Br)cc2)c1C do in these assays?
FLuc counter: 4.3µM*; ELG1 genotox: -4%; SMN2 splice enh: -28%; Rab9 prom act: -2%; NPC1 promoter act: -5%

How did Cc1ccc(NC(=O)CSCC(=O)OCc2cc(=O)oc3cc(O)ccc23)c(C)c1 do in these assays?
FLuc counter: -10%; ELG1 genotox: 0%; Rab9 prom act: -8%; NPC1 promoter act: -1%

Results for CN(C)/C=N/c1ncc(C(=O)c2ccccc2)s1 ?
FLuc counter: 15µM*; ELG1 genotox: 9.2µM*; SMN2 splice enh: 14µM*; Rab9 prom act: 3.2µM*; NPC1 promoter act: 2.8µM*

Results for O=C(NC1CCCCCC1)c1ccc(Br)o1 ?
FLuc counter: inconclusive; ELG1 genotox: 8%; Rab9 prom act: 20%; NPC1 promoter act: 0%

What do the screens show for `c1ccc(CN2CCN(c3nc4ccccc4s3)CC2)cc1`?
FLuc counter: 2.7µM*; ELG1 genotox: 9.2µM*; Rab9 prom act: 0.71µM*; NPC1 promoter act: 1.4µM*

What do the screens show for `CSc1ncccc1C(=O)NCc1nnc2ccccn12`?
ELG1 genotox: 0%

What do the screens show for `CCN(CC)c1ccc(NC(=O)Nc2ccc(C(C)=O)cc2)cc1`?
FLuc counter: 0%; ELG1 genotox: 1%; SMN2 splice enh: 10%; Rab9 prom act: 4%; NPC1 promoter act: 1%

Results for Cc1ccc(C(=O)Nc2ccc(F)cc2F)o1 ?
FLuc counter: -20%; ELG1 genotox: -1%; SMN2 splice enh: -8%; Rab9 prom act: 21%; NPC1 promoter act: 11%

How did N#C/C(=C(/O)COc1ccccc1)c1nc2ccccc2s1 do in these assays?
FLuc counter: 19µM*; ELG1 genotox: -6%; SMN2 splice enh: 2%; Rab9 prom act: -1%; NPC1 promoter act: -1%

What do the screens show for `Cc1ccc(C)c(Cn2nnc(C(=O)Nc3ccc4c(c3)OCCO4)c2N)c1`?
FLuc counter: inconclusive; ELG1 genotox: 4%; Rab9 prom act: inconclusive; NPC1 promoter act: inconclusive

How did Fc1ccc(-c2onc3ccc(C4OCCO4)cc23)cc1 do in these assays?
FLuc counter: 8.5µM*; ELG1 genotox: -5%; SMN2 splice enh: -12%; Rab9 prom act: 6%; NPC1 promoter act: 6%

Results for Cc1ccc(N=Cc2c(O)c3ccccc3oc2=O)c(C)c1 ?
FLuc counter: 0.21µM*; ELG1 genotox: 4%; Rab9 prom act: 1%; NPC1 promoter act: -3%

How did O=C1C(=O)N(C2CCN(C(=O)c3ccc(F)cc3)CC2)CCN1Cc1ccc(F)cc1 do in these assays?
FLuc counter: -1%

Results for Cc1ccc2c(CC(=O)Nc3sccc3C(N)=O)coc2c1 ?
FLuc counter: 11µM*; ELG1 genotox: inconclusive; SMN2 splice enh: inconclusive; Rab9 prom act: 2.8µM*; NPC1 promoter act: 2µM*

How did COc1cccc(NC(=O)Cn2nnc(C(=O)NCCc3ccccc3)c2N)c1 do in these assays?
FLuc counter: 0%; ELG1 genotox: 1%; Rab9 prom act: 2%; NPC1 promoter act: 1%

Results for O=C(NCc1cccnc1)c1cccc(S(=O)(=O)Nc2cccc(Cl)c2)c1 ?
FLuc counter: -1%; ELG1 genotox: -2%; Rab9 prom act: 2%; NPC1 promoter act: -2%

What do the screens show for `c1ccc(COc2ccc(OCCn3cncn3)cc2)cc1`?
FLuc counter: 9.5µM*; ELG1 genotox: 9.2µM*; SMN2 splice enh: 11µM*; Rab9 prom act: 3.2µM*; NPC1 promoter act: 2.5µM*

What do the screens show for `COc1ccc(Nc2ncnc3ccccc23)cc1`?
FLuc counter: 15µM*; ELG1 genotox: 14%; SMN2 splice enh: 11µM*; Rab9 prom act: 2.8µM*; NPC1 promoter act: 3.2µM*

Results for N/C(=N\OC(=O)C1CCCCC1)c1ccc(Br)cc1 ?
FLuc counter: 9.5µM*; ELG1 genotox: inconclusive; Rab9 prom act: inconclusive; NPC1 promoter act: 19%

Results for COc1ccc2[nH]c(C(=O)N/N=C/c3ccc(O)cc3O)cc2c1 ?
FLuc counter: 11µM*; ELG1 genotox: 15%; Rab9 prom act: -2%[1.84 µM]; NPC1 promoter act: -36%

How did O=c1cc(-c2ccc(C(F)(F)F)cc2)oc2ccccc12 do in these assays?
ELG1 genotox: 0%

How did COc1ccc(NC(=O)Nc2ccc(OCC(=O)N3CCOCC3)cc2)cc1OC do in these assays?
FLuc counter: 13µM*; ELG1 genotox: 5%; Rab9 prom act: 5%; NPC1 promoter act: -5%

What do the screens show for `COc1ccc(/C=C/C(=O)O)cc1S(=O)(=O)NCc1cccnc1`?
FLuc counter: 5%; ELG1 genotox: -1%; Rab9 prom act: -2%; NPC1 promoter act: 2%

What do the screens show for `CCCCNC(=O)Nc1ccon1`?
FLuc counter: 1%; ELG1 genotox: 2%; SMN2 splice enh: -27%; Rab9 prom act: -9%; NPC1 promoter act: 0%

How did CCCc1[nH]n(-c2nc3ccccc3s2)c(=O)c1C=NCCCOC do in these assays?
FLuc counter: -16%; ELG1 genotox: 7%; Rab9 prom act: 5%; NPC1 promoter act: 13%

How did O=C(NCc1cccs1)Nc1ccc(Cl)cc1 do in these assays?
FLuc counter: inconclusive; ELG1 genotox: 11%; SMN2 splice enh: 10µM*; Rab9 prom act: inconclusive; NPC1 promoter act: inconclusive

How did COc1ccc2nc3c(cc2c1)Cc1ccccc1-3 do in these assays?
SMN2 splice enh: 0.5µM*

How did COc1cc(Cl)ccc1OCc1cc(C(=O)N2CCCCCCC2)no1 do in these assays?
FLuc counter: inconclusive; ELG1 genotox: 3%; Rab9 prom act: 11%; NPC1 promoter act: 3%

Results for Cc1ccc(N(Cc2ccccc2)C(=O)c2cccc(F)c2)cc1 ?
FLuc counter: 13µM*; ELG1 genotox: 18%; Rab9 prom act: -7%; NPC1 promoter act: -1%

How did S=C(Nc1ccc(Br)cc1)NC1CCCCC1 do in these assays?
FLuc counter: 11µM*; ELG1 genotox: 7%; SMN2 splice enh: 13µM*; Rab9 prom act: 21%; NPC1 promoter act: 23%

How did CC(=O)Nc1cccc(C(=O)/C=C/c2ccco2)c1 do in these assays?
FLuc counter: 19µM*; ELG1 genotox: 7%; SMN2 splice enh: 2%; Rab9 prom act: 21%; NPC1 promoter act: inconclusive

How did O=C(COc1ccccc1)Nc1cccc2nsnc12 do in these assays?
FLuc counter: inconclusive; ELG1 genotox: 7%; SMN2 splice enh: -14%; Rab9 prom act: 0%; NPC1 promoter act: 19%

What do the screens show for `CC(=O)N1N=C(c2ccco2)CC1c1cc2ccc(C)cc2nc1Cl` (stereo not given)?
FLuc counter: -2%; ELG1 genotox: -2%; Rab9 prom act: -8%; NPC1 promoter act: -7%
